High-throughput results as filed in PubChem.
BAZ2B block = inhibitors of human BAZ2B bromodomain; Q9UIF8; AlphaScreen BAZ2B-H3K14Ac peptide displacement; Potency, µM (series often up to 114 µM), usual class: inhibitors; hit rate 4.4% among 360,000; AID 504333; note: nearly all actives have a fitted effect of over 60% in size
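Multi-concentration screen (max 110 uM) measuring displacement of acetylated histone H3 peptide from BAZ2B by AlphaScreen, using 50 nM protein, 50 nM peptide and 10 ug/mL streptavidin donor plus Ni-chelate acceptor beads.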
JMJD2A Tudor = inhibitors of human JMJD2A Tudor domain. O75164. AlphaScreen JMJD2A-Tudor / H3K4me3 peptide binding. Potency, µM (doses to about 114 µM), hits mostly inhibitors. hit rate 4.4% among 390,000. AID 504339; note: nearly all actives have a fitted effect of over 50% in size
HP1b binding inh = blocks HP1-beta chromodomain binding to methylated histone tails; P83916; AlphaScreen HP1-beta / biotin-H3K9me3 peptide binding; Potency, µM (doses to about 114 µM), hits mostly inhibitors; hit rate 0.56% among 390,000; note: nearly all actives have a fitted effect of over 70% in size
Target sequence (P83916 whole entry, looked up): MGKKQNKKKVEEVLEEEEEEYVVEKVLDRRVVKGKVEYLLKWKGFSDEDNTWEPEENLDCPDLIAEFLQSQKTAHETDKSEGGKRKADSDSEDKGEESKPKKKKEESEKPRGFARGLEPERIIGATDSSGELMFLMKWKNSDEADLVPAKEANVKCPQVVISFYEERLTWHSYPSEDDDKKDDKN
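AlphaScreen: HP1-beta (50 nM) preformed 30 min with biotin-H3(1-18)K9me3 peptide (50 nM) in PBS pH 7.4, 0.01% Tween-20. Compound added for 30 min at RT, then streptavidin donor/nickel chelate acceptor beads (10 ug/mL) for 30 min.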
G9a block = blocks human histone lysine methyltransferase G9a | Q96KQ7 | G9a H3K9 monomethylation, AlphaScreen, 2 h | Potency, µM (doses to about 102 µM), usual class: inhibitors | hit rate 8.8% among 350,000 | AID 504332; note: nearly all actives have a fitted effect of over 75% in size
Target sequence (Q96KQ7 913-1193 limits assumed): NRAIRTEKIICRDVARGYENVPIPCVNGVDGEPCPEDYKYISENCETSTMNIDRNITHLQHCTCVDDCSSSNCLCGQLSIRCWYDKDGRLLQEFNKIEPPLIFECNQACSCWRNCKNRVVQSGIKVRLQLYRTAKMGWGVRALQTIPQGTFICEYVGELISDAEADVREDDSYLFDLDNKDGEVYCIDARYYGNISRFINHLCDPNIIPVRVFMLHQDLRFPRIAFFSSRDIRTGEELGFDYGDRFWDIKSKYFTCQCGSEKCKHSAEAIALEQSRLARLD
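AlphaScreen detection with an anti-monomethyl H3K9 antibody quantified product after a 2 h room-temperature reaction containing 500 nM biotinylated H3K9 peptide, 20 µM SAM and 20 nM enzyme, which had been preincubated 15 min with compound.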
PLK1 PBD block = blocks phosphopeptide binding to human PLK1 polo-box domain. P53350. Plk1 PBD binding of FITC phosphopeptide, fluorescence polarization. Potency, µM, hits mostly inhibitors. hit rate 2.8% among 360,000. AID 720504; note: series mostly up to about 57 µM; nearly all actives have a fitted effect of over 65% in size
VDR inhibitor = vitamin D3 receptor (human) inhibition; VDR-SRC2-3 peptide fluorescence polarization, 2 h; Potency, µM, hits mostly inhibitors; hit rate 0.93% among 400,000; AID 504847
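VDR–SRC2-3 interaction, FP format. Cmpds 23 nl via pintool, brief spin, 2 h ambient incubation.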
Each line names hits and unclear results; the compound was inactive in the other large screens. This is a sample that favours compounds with a hit; in the whole collection about 11% have one here. Calls come from the whole dose curve; as a rule, active = well fitted curve in the direction sought with a large enough effect; inconclusive = small, poorly fitted or top-dose-only effect, or another doubt; inactive = no such curve, though single readings can be large; an effect the other way counts as inactive or inconclusive.

CC(=O)NCCNc1ncnc2ccc(-c3cccc(NS(C)(=O)=O)c3)cc12	VDR inhibitor 45µM (no result: BAZ2B block, JMJD2A Tudor, HP1b binding inh, PLK1 PBD block)
C/C(=N\NC(=O)CNc1ccc(F)cc1)c1cc2ccccc2o1	BAZ2B block inconclusive, JMJD2A Tudor inconclusive, G9a block inconclusive
CC(C)CC(=O)N1CCN(Cc2ccccc2Cl)CC1	BAZ2B block 50µM, HP1b binding inh inconclusive
O=C(NCC(c1ccc2c(c1)OCO2)N1CCOCC1)C(=O)Nc1ccccc1 (stereo not given)	none (no result: PLK1 PBD block)
COc1ccc(N(C(=O)c2cnccn2)C(C(=O)NC2CCCCC2)c2ccc(O)cc2)cc1 (stereo not given)	G9a block inconclusive
O=C1COc2ccc(N3C(=O)C=CC3=O)cc2N1	BAZ2B block 100µM, G9a block 1.4µM (no result: JMJD2A Tudor, HP1b binding inh, PLK1 PBD block, VDR inhibitor)
O=Cc1ccc(-c2ccccc2C(=O)O)o1	G9a block inconclusive
CCCN1CCC(NC(=O)Nc2ccc(Br)cc2)CC1	G9a block 35.5µM
COC(=O)c1c(-c2cccs2)csc1NC(=O)c1ccc(C(C)(C)C)cc1	JMJD2A Tudor inconclusive, G9a block 1.8µM, VDR inhibitor inconclusive (no result: PLK1 PBD block)
COc1cc(/C=C2\SC(c3ccccc3)=NC2=O)cc(Cl)c1O	BAZ2B block 35µM, JMJD2A Tudor 6.3µM, HP1b binding inh 13µM, PLK1 PBD block 11µM, VDR inhibitor inconclusive
CCOC(=O)c1cnc2c(OC)cccc2c1N1CCN(c2ccccc2OC)CC1	BAZ2B block inconclusive, JMJD2A Tudor inconclusive, G9a block inconclusive
CC(=O)Nc1ccc(/C(C)=N/NC(=O)c2ccc(F)cc2)cc1	JMJD2A Tudor 89.1µM, PLK1 PBD block inconclusive, VDR inhibitor inconclusive
Cc1cc(N/N=C/c2ccc(F)cc2)nc(NCc2ccccc2)n1	none (no result: G9a block)
CC1(C)O[C@H]2[C@@H](O1)[C@@H](C(=O)Nc1cc(F)ccc1F)O[C@@H]1OC(C)(C)O[C@@H]12	none (no result: PLK1 PBD block)
COc1ccccc1Nc1nnc(SCc2cc(=O)n3ccsc3n2)s1	G9a block inconclusive
O=S(=O)(Nc1ccccc1F)c1cccc(NC(=S)NCCN2CCOCC2)c1	JMJD2A Tudor 40µM, HP1b binding inh inconclusive, PLK1 PBD block 0.95µM, VDR inhibitor 35µM (no result: BAZ2B block, G9a block)
Cc1cc2ccccn2c1C(C[N+](=O)[O-])c1ccc(N(C)C)cc1 (stereo not given)	BAZ2B block 8.9µM, JMJD2A Tudor 11µM, HP1b binding inh inconclusive, G9a block 10µM
CC1(C)Cc2c(cnn2-c2ccc(F)cc2)C(NC(=O)C2=CC(=O)CC(C)(C)O2)C1 (stereo not given)	none (no result: BAZ2B block, JMJD2A Tudor, HP1b binding inh, G9a block, VDR inhibitor)
Cc1cc2c(s1)c1cnn(Cc3ccc(F)c(Cl)c3)c(=O)c1n2C	none (no result: BAZ2B block, HP1b binding inh, G9a block, PLK1 PBD block, VDR inhibitor)
CCCOc1ccc(OCCNC2CCCC2)cc1	BAZ2B block inconclusive, JMJD2A Tudor 89µM, HP1b binding inh inconclusive, G9a block 10µM
CC(C)(C)OC(=O)N[C@@H](C(=O)OC(C)(C)C)c1ccc2ccccc2c1	none
O=C(CSc1ncnc2nc[nH]c12)c1ccccc1	BAZ2B block inconclusive, G9a block inconclusive
O=C(Nc1cccc2c1CCCC2)c1ccncc1	G9a block inconclusive
Cc1cc(C)c(NC(=O)CCCSc2nnc(N)s2)c(C)c1	G9a block 50µM
CCn1c(C)nc2cc(S(=O)(=O)N3CCCC3)ccc21	PLK1 PBD block inconclusive
CC[n+]1c(/C=C/Nc2ccccc2)oc2ccccc21	G9a block 50.1µM
C=Cc1ccc(Cn2nc(-c3ccc(C)c(S(=O)(=O)N(CC)CC)c3)ccc2=O)cc1	none (no result: PLK1 PBD block)
COc1ccccc1Cn1c(=S)[nH]c2cc(C(=O)NCCN(C)C)ccc2c1=O	G9a block 44.7µM
